Data: PubChem BioAssay (NCATS)
Inconclusive results are not listed. Active and inactive are the calls of the source. Calls come from the whole dose curve; as a rule, active = well fitted curve in the direction sought with a large enough effect; inconclusive = small, poorly fitted or top-dose-only effect, or another doubt; inactive = no such curve, though single readings can be large; an effect the other way counts as inactive or inconclusive.

Key:
[1] = target: Rap guanine nucleotide exchange factor 3 (Homo sapiens) (UniProt O95398); assay: Confirmatory qHTS for antagonist of cAMP-regulated guanine nucleotide exchange factor 3 (EPAC1) (AID 1645880); note: nearly all actives have a fitted effect of over 55% in size; note: potency is the fitted concentration of half-maximal effect
Outline: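 Released BODIPY-GDP fluoresces less than Rap1-bound BODIPY-GDP; the signal is followed at 480/540 nm at 5-min intervals over 30 min, after 5 min at room temperature. Reactions contain 100 nM EPAC1, 250 nM RAP1B-BODIPY-GDP and 50 uM GDP; results are normalized to ATA and DMSO.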

[2] = target: Rap guanine nucleotide exchange factor 3 (Homo sapiens) (UniProt O95398); assay: Confirmatory qHTS for agonist of cAMP-regulated guanine nucleotide exchange factor 3 (EPAC1) (AID 1645881);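 note: EPAC1 catalysed release of BODIPY-GDP from Rap1B seen as fluorescence loss; 100% = effect of cAMP agonist control; nearly all actives have a fitted effect of over 75% in size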
[3] = target: Rap guanine nucleotide exchange factor 4 (Homo sapiens) (UniProt Q8WZA2); assay: Confirmatory qHTS for agonist of cAMP-regulated guanine nucleotide exchange factor 4 (EPAC2) (AID 1645884);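 note: nucleotide exchange releases bodipy-GDP from Rap1 and this lowers its fluorescence; % is set by controls: 0 for no effect and ±100 for the full control effect; nearly all actives have a fitted effect of over 65% in size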
[4] = target: Rap guanine nucleotide exchange factor 4 (Homo sapiens) (UniProt Q8WZA2); assay: Confirmatory qHTS for antagonist of cAMP-regulated guanine nucleotide exchange factor 4 (EPAC2) (AID 1645885); note: nearly all actives have a fitted effect of over 25% in size; note: potency is the fitted concentration of half-maximal effect; for activity change, negative = inhibition: % is set by controls: 0 for no effect and ±100 for the full control effect
[5] = target: Rap guanine nucleotide exchange factor 3 (Homo sapiens) (UniProt O95398); assay: Counterscreen qHTS for antagonist of cAMP-regulated guanine nucleotide exchange factor 3 (EPAC1) (AID 1645888); note: % of control where 0% means no effect
Outline: (§1)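 Rap1B–BODIPY-GDP (250 nM) with 50 uM GDP; compounds pin-transferred to 9.74 nM–152 uM final (activator) or from 7.32 nM upwards (inhibitor). Fluorescence Ex/Em 480/540 nm read at 5 and 30 min, then after adding cAMP or buffer, at room temperature.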

[6] = target: Rap guanine nucleotide exchange factor 3 (Homo sapiens) (UniProt O95398); assay: Counterscreen qHTS for agonist of cAMP-regulated guanine nucleotide exchange factor 3 (EPAC1) (AID 1645889); note: % of control where 0% means no effect; nearly all actives have a fitted effect of over 40% in size
Outline: as §1

Sequence of Rap guanine nucleotide exchange factor 3 (Homo sapiens) (O95398 whole entry, looked up): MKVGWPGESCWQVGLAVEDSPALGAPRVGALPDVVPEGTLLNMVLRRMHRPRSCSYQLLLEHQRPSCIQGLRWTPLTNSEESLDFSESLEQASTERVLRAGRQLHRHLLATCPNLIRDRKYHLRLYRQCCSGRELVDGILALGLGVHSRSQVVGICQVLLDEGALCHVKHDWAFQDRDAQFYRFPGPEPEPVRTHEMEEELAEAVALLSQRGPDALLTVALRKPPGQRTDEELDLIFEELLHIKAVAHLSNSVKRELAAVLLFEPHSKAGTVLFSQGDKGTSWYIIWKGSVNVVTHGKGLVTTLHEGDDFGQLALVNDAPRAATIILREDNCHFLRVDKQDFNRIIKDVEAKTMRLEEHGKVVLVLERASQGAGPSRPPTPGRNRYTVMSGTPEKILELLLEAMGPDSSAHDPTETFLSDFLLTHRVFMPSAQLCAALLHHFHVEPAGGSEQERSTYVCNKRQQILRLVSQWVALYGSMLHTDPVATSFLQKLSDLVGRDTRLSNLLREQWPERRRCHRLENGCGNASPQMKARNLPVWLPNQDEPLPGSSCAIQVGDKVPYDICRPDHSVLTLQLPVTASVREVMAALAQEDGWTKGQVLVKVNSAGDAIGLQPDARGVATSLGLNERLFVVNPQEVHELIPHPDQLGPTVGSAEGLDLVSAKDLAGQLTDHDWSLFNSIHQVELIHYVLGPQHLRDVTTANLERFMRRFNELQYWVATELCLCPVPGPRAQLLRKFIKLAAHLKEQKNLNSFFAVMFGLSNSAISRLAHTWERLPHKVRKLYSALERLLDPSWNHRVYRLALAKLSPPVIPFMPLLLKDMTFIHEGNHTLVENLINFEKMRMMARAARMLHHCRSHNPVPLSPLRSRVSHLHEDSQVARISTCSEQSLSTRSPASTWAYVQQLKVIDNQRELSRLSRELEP
Sequence of Rap guanine nucleotide exchange factor 4 (Homo sapiens) (Q8WZA2 whole entry, looked up): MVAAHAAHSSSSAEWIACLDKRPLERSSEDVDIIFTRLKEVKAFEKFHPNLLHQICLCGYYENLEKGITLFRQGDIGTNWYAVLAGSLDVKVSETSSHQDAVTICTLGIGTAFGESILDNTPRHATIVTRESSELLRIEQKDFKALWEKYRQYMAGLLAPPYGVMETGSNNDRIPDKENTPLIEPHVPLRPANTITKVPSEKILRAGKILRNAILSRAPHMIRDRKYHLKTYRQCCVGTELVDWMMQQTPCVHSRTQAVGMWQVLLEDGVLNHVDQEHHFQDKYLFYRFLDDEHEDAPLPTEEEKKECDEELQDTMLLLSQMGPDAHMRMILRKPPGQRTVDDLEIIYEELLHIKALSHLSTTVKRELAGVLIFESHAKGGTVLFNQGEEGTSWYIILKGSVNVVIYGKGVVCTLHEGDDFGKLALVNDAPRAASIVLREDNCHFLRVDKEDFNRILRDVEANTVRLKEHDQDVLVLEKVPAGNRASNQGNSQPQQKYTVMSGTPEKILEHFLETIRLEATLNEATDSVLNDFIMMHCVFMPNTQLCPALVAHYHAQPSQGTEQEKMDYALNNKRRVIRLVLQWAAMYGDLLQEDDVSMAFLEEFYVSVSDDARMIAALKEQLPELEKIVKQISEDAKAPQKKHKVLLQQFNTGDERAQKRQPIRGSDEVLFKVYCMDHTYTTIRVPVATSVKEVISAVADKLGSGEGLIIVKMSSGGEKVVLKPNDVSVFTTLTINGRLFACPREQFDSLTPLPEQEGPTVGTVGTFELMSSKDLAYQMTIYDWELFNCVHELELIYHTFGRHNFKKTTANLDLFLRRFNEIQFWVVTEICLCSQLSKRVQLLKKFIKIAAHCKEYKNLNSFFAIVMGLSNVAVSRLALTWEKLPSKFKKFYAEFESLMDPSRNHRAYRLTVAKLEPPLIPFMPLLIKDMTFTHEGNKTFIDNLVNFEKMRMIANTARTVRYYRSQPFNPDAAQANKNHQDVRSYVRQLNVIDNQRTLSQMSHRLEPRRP

COc1ccc(C2CC(=O)n3c(nc4ccccc43)S2)cc1OC (stereo not given)
inactive: Potency [1] | Potency [2] | activation [3] 2.96% [at 17.1 µM, percent relative to cAMP agonist control] | Potency [4] | activity change, negative = inhibition [5] 10.2% [at 30.8 µM] | activation [6] 6.35% [at 30.8 µM]

Cc1ccc(/C=C/C(=O)c2ccccc(=O)c2O)c(C)c1
active: Potency [1] 44.7 µM
inactive: Potency [2] | activation [3] 1.7% [at 17.1 µM, percent relative to cAMP agonist control] | Potency [4] | activity change, negative = inhibition [5] 12.3% [at 30.8 µM] | activation [6] 23.8% [at 30.8 µM]

COc1nc(C)cc(C)c1S(=O)(=O)c1ccccc1C
inactive: Potency [1] | Potency [2] | Potency [3] | Potency [4] | Potency [5] | Potency [6]

N#Cc1c(-c2ccccc2)nc(SCC(=O)Nc2ccc(OC(F)(F)Cl)cc2)[nH]c1=O
active: Potency [1] 67.5 µM | Potency [4] 12 µM
inactive: Potency [2] | Potency [3] | Potency [5] | Potency [6]

C/C(=N\NC(=O)c1cc(-c2cccc([N+](=O)[O-])c2)n[nH]1)c1ccccc1O
active: Potency [1] 26.9 µM
inactive: Potency [2] | Potency [3] | Potency [4] | Potency [5] | Potency [6]

O=C(CCC1CCCC1)Nc1ccc([N+](=O)[O-])cn1
inactive: Potency [1] | Potency [2] | Potency [3] | Potency [4] | Potency [5] | Potency [6]

COC(=O)c1sc(-c2ccccc2)cc1NC(C)=O
inactive: Potency [1] | Potency [2] | activation [3] 3.04% [at 17.1 µM, percent relative to cAMP agonist control] | Potency [4] | activity change, negative = inhibition [5] 7.63% [at 30.8 µM] | activation [6] 9.28% [at 30.8 µM]

Cn1c(N)c(C(=O)COC(=O)COc2ccccc2C#N)c(=O)n(C)c1=O
inactive: Potency [1] | Potency [2] | activation [3] 1.14% [at 17.1 µM, percent relative to cAMP agonist control] | Potency [4] | activity change, negative = inhibition [5] 3.67% [at 30.8 µM] | activation [6] 3.75% [at 30.8 µM]

CCc1nnc(NS(=O)(=O)c2ccc(NC(=S)NC(=O)/C=C/c3ccccc3)cc2)s1
active: Potency [1] 67.5 µM
inactive: Potency [2] | Potency [3] | Potency [4] | Potency [5] | Potency [6]

Cc1ccc(S(=O)(=O)N2[C@@H](c3ccc(Cl)cc3)C(C(=O)O)=CC[C@H]2c2ccc(Cl)c(Cl)c2)cc1
active: Potency [1] 75.7 µM | Potency [4] 47.8 µM
inactive: Potency [2] | Potency [3] | Potency [5] | Potency [6]

Cc1ccccc1OCCC(=O)OCC(=O)N1CCN(S(=O)(=O)c2ccc(Cl)cc2)CC1
inactive: Potency [1] | Potency [2] | activation [3] 7.52% [at 17.1 µM, percent relative to cAMP agonist control] | Potency [4] | activity change, negative = inhibition [5] -4.15% [at 30.8 µM] | activation [6] 26.1% [at 30.8 µM]

O=C1NC(=O)/C(=C/c2ccccn2)S1
inactive: Potency [1] | Potency [2] | Potency [3] | Potency [4] | Potency [5] | Potency [6]

Cn1c(=O)c2nc(SCC(=O)Nc3ccc(Cl)c(Cl)c3)n(C)c2n(C)c1=O
inactive: Potency [1] | Potency [2] | Potency [3] | outcome [4] inactive [at 12.7 µM] | Potency [5] | Potency [6]

CCc1cccc2sc(NC(=O)c3ccc(N4C(=O)CCC4=O)cc3)nc12
inactive: Potency [1] | Potency [2] | Potency [3] | Potency [4] | Potency [5] | Potency [6]

Cc1ccc2c(c1)c1c(c(=O)n(-c3cccc(Cl)c3)c(=O)n1C)n2C
inactive: Potency [1] | Potency [2] | Potency [3] | Potency [4] | Potency [5] | Potency [6]

COc1ccc(/C=C(\NC(=O)c2cccs2)C(=O)Nc2ccc(C)cc2)cc1OC
inactive: Potency [2] | Potency [3] | Potency [4] | Potency [5] | Potency [6]
active: Potency [1] 47.8 µM

COc1ccccc1NC(=O)C(C)OC(=O)COc1cccc2c1OC(C)(C)C2 (stereo not given)
inactive: Potency [1] | Potency [2] | activation [3] 2.07% [at 17.1 µM, percent relative to cAMP agonist control] | Potency [4] | activity change, negative = inhibition [5] -14.5% [at 30.8 µM] | activation [6] 7.64% [at 30.8 µM]

Cc1ccc(C(=O)Nc2sc(C)c(C)c2C(=O)c2ccccc2)cc1
inactive: Potency [1] | Potency [2] | activation [3] 4.34% [at 17.1 µM, percent relative to cAMP agonist control] | Potency [4] | activity change, negative = inhibition [5] -1.59% [at 30.8 µM] | activation [6] -4.34% [at 30.8 µM]

COc1ccc(N2CCN(C(=O)CSc3ncn[nH]3)CC2)cc1
inactive: Potency [1] | Potency [2] | Potency [3] | Potency [4] | Potency [5] | Potency [6]

Cc1cc(-c2csc(N)n2)c(C)n1CCC(C)C
inactive: Potency [1] | Potency [2] | Potency [3] | Potency [4] | Potency [5] | Potency [6]
